Screening results as filed in PubChem.
HCMV inh: inhibitors of human cytomegalovirus; HFF cells, HCMV-luciferase reporter, 72 h; stronger effect = lower value; activity change, negative = inhibition, % at 57.5 µM; 410,000 compounds, 4.5% hits; AID 1259415; in the data active means activity change below about -60%; inconclusive means no clear call, values can overlap the other calls; inactive means above about -39%; further: on the % scale 0 is the no-effect control and ±100 the full control effect
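Two compound doses tested in HFFs infected with HCMV-luciferase, MOI 1 PFU/cell, 72 h at 37C. Lysate luminescence read with OneGlo; data normalized against buffer-only and 10uM Salinomycin inhibitor controls.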
LASV entry inh: blocks Lassa virus binding to or entry into cells. Lassa virus pseudotype entry inhibition, cell reporter. Potency, µM (highest dose often 37.9 µM), without a hit: at the highest dose activity change, negative = inhibition, hits mostly inhibitors. 300,000 compounds, 1.2% hits. AID 540256; calls by dose curve; tested in HEK293 cells; further: potency means the concentration at half of the fitted maximal effect; on the % scale 0 is the no-effect control and ±100 the full control effect; nearly all actives have a fitted effect of over 50% in size
HCV inhibitor: HCV inhibition. Huh7.5.1 HCVcc-Cre infection, luciferase reporter, 44 h. Potency, µM (series often up to 41.8 µM), for inactives: top-dose activity change, negative = inhibition, actives largely listed as inhibitors. 340,000 compounds, 3.4% hits. AID 651820; active means well fitted inhibition curve with a large enough effect; inconclusive means small, poorly fitted or top-dose-only effect, or another doubt; inactive means no such curve, though single readings can be large or run the other way; further: potency means the concentration at half of the fitted maximal effect; on the % scale 0 is the no-effect control and ±100 the full control effect
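Infectious HCVcc-Cre (~0.5 moi) was added to cells just after compound, with cells seeded 4 h earlier at 1,000 per well. Luciferase activity after 44 h culture reported infection; substrate was incubated 15 min at room temperature before reading.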
FMDV inh: antivirals against foot and mouth disease virus | Potency, µM (series often up to 57.9 µM), for the others: at the top dose activity change, negative = inhibition, actives largely listed as inhibitors | 410,000 compounds, 1.2% hits | FMDV antiviral cell-based qHTS | AID 1159524; calls by dose curve; tested in HEK293T cells; further: read-out not given here; potency means the concentration at half of the fitted maximal effect; on the % scale 0 is the no-effect control and ±100 the full control effect; nearly all actives have a fitted effect of over 45% in size
SARS PLP yeast: SARS-CoV PLP inhibition in yeast. S. cerevisiae expressing SARS-CoV PLpro, growth rescue. Potency, µM (highest dose often 32.9 µM), for inactives: at the top dose activity, positive = growth rescue, actives largely listed as activators. 330,000 compounds, 0.19% hits. AID 485353; calls by dose curve; further: potency means the concentration at half of the fitted maximal effect; 0% is about no effect; nearly all actives have a fitted effect of over 55% in size
Marburg entry inh: inhibitors of Marburg virus binding or cell entry; Marburg virus pseudotyped entry inhibition, cell reporter; Potency, µM (top dose mostly 37.8 µM), inactives show at the highest dose activity change, negative = inhibition, hits mostly inhibitors; 300,000 compounds, 1.8% hits; AID 540276; calls by dose curve; tested in HEK293 cells; further: potency means the concentration at half of the fitted maximal effect; on the % scale 0 is the no-effect control and ±100 the full control effect
* = called active by the depositor; ? = inconclusive; . = not tested or not shown; ! = not confirmed by another sample; [ ] = another dose, or the depositor's remark. Rows were chosen to be rich in hits. Some 8% of all compounds tested hit in one or more screens of this group.

SMILES	HCMV inh	LASV entry inh	HCV inhibitor	FMDV inh	SARS PLP yeast	Marburg entry inh
CCCC(=O)NC(c1ccc(C(C)C)cc1)c1ccc2cccnc2c1O (stereo unspecified)	-98*	4.5µM*	1.8µM*	-16%	?	?
CCN(CC)c1ccc(/C=C(\C#N)c2ccccn2)cc1	.	5.8µM*	14µM*	-44%	-61%	?
O=C(COC(=O)CCC(=O)c1ccc(F)cc1)Nc1cccc(S(=O)(=O)N2CCOCC2)c1	-37	14%[46.1 µM]	13%	-7%	1%	21%[46.1 µM]
CSc1cccc(NC(=O)COC(=O)c2ccccn2)c1	0	.	14%	-2%	-1%	.
Cn1c(=N)n(CC(=O)c2ccc(Br)cc2)c2ccccc21	27	10µM*	6.3µM*	-9%	.	?
O=C(Nc1ccnn1C1CCN(Cc2ccc3nonc3c2)CC1)c1cccc(F)c1	0	.	?	12%	-4%	.
CC(C)c1ccc(S(=O)(=O)c2cn(CC(=O)Nc3ccc(F)cc3)c3ccccc3c2=O)cc1	-107*	-4%[46.1 µM]	.	-18%	.	0%[46.1 µM]
COc1ccc(N(C(=O)C2COc3ccccc3O2)C(C(=O)NC2CCCCC2)c2ccccc2)cc1OC (stereo unspecified)	-63*	-26%	?	-9%	9%	?
O=C1C=CN(C2OC(CO)C(O)C2O)C(=O)C1 (stereo unspecified)	-73*	.	.	-9%	.	.
O=C(N/N=C/c1ccccc1)c1[nH]c2ccc(Br)cc2c1-c1ccccc1	-99*	?	?	10%	-19%	?
CC(=O)N(C)Cc1ccc(C(=O)CSc2nnc(C3CC3)n2C2CC2)cc1	-16	-19%	?	-6%	1%	?
C[C@H](O)CNC(=O)c1[nH]cnc1C(=O)Nc1cccc(Cl)c1	-18	.	.	0%	.	.
CCOC(=O)N1CCC(NCCNC(=O)c2ccccc2)CC1	-70*!	8%	6%	10%	1%	-13%
CCn1nc(C)c(CNC(=O)CCc2nnc(Cc3c[nH]c4ccccc34)o2)c1C	63	6%[46.1 µM]	6%	-9%	0%	-4%[46.1 µM]
Cc1oc2ccccc2c1CC(=O)NCCCN(C)C	-64*	.	-13%	-20%	-1%	.
CCn1c(SCC(=O)Nc2nc(C)cs2)nnc1-c1ccncc1	-3	-1%[46.1 µM]	9%	-6%	3%	18%[46.1 µM]
Cc1ccc(CNc2ccc3c(c2)OCO3)cc1	.	-22%	10µM*	15%	.	?
COc1cccc2c1Oc1ncccc1N(C(=O)CCC(=O)NCc1ccc(OC(C)C)cc1)C2	6	21%[46.1 µM]	.	-13%	.	.
COc1ccc2ccccc2c1CN1CCCC(CO)C1 (stereo unspecified)	-3	4%	-11%	-1%	1%	-23%
CCC(=O)N1N=C(c2cccs2)CC1c1ccco1 (stereo unspecified)	-36	6%[46.1 µM]	?	-15%	-1%	3%[46.1 µM]
O=C(N=Nc1c(O)[nH]c2ccc(Br)cc12)c1cc(-c2cccs2)nc2ccccc12	-61*	0%	?	?	-2%	-8%[46.1 µM]
CC(=O)c1c(C)oc2c(Cl)cc(NS(=O)(=O)c3cc(C)c(C)cc3C)cc12	7	7%[46.1 µM]	.	-4%	.	-1%[46.1 µM]
O=C(NCc1cccs1)C(=O)NCC(c1ccco1)N1CCN(c2ccccc2F)CC1 (stereo unspecified)	0	.	11µM*	-15%	1%	.
Nc1c2c(nc3ccc(Br)cc13)N(c1ccccc1)CC2	-9	7%	7.1µM*	.	?	1%
CCc1ccc(NC(=O)CSc2nc(=O)n(CCN(C)C)c3c2CCCC3)cc1	-19	?	?	35%	-3%	13µM*
SMILES	HCMV inh	LASV entry inh	HCV inhibitor	FMDV inh	SARS PLP yeast	Marburg entry inh
C=CCn1c(O)c(N=NC(=S)Nc2ccccc2F)c2ccccc21	-93*	.	10µM*	-18%	-2%	.
Cc1[nH]c2c(ccc3ccccc32)c1C1C(CCN)C1(C)C (stereo unspecified)	-11	?	?	?	-7%	26µM*
O=C(CCC(=O)N1CC2CCCN2c2ccccc21)NCc1ccccc1 (stereo unspecified)	-3	7%[46.1 µM]	.	-6%	.	.
COc1ccc(-c2cnc(SCC(=O)Nc3ccc4c(c3)OCO4)n2Cc2ccco2)cc1	-24	?	14µM*	?	2%	?
COc1ccc(CCNC(=O)CN2C(=O)COc3ccc(S(=O)(=O)N4CCCC4)cc32)c(OC)c1	-63*!	-6%[46.1 µM]	?	3%	0%	?
Cc1ccc2nc(SCc3nc(-c4ccccc4C)no3)[nH]c2c1	-35	0%[46.1 µM]	.	-24%	.	-8%[46.1 µM]
O=C(NNC(=O)c1ccccc1F)c1ccc(NS(=O)(=O)c2ccc(F)cc2)cc1	8	27%	8%	37%	-4%	13%
CC1(c2ccc(Cl)cc2)CC(C)(C)N(C(=O)c2ccccc2)c2ccccc21 (stereo unspecified)	-83*	2%[46.1 µM]	.	?	.	18%[46.1 µM]
CCc1nc2ccc(C(=O)NCCN(C)C)cn2c1N(CC)CCOC	12	.	.	0%	.	.
CCC1CCCCN1C(=O)Cn1c(=O)cc(C(F)(F)F)c2c(C)nn(C)c21 (stereo unspecified)	-20	1%[46.1 µM]	.	?	.	.
COCCNC(=O)c1cn(C)c2ccccc2c1=O	13	-17%[46.1 µM]	-7%	-9%	2%	?
COc1ccc(OCC(=O)N2CCN(S(=O)(=O)c3ccc(Cl)s3)CC2)cc1	19	.	2%	-24%	7%	.
COc1ccc(C(=O)N(C)c2ccccc2C(=O)NCCc2ccccc2)cc1	-97*	4µM*	?	14%	6%	?
COc1ccc(N(CC(=O)Nc2ccc3c(c2)OCCO3)S(=O)(=O)c2c(C)nn(C)c2C)cc1	3	.	4%	0%	-12%	-8%
O=S(=O)(Nc1ccc2nc(C(F)(F)F)[nH]c2c1)c1ccccc1	?	?	?	.	4%	-28%
COc1ccc(NC(=O)c2oc3ccccc3c2NC(=O)C2CC2)cc1	-23	-11%	-26%	-13%	2%	3%
O=C(NCC(c1ccco1)N1CCCC1)c1cc2cc(Cl)ccc2o1 (stereo unspecified)	-25	0%	13µM*	-1%	-19%	?
CC(=O)N1c2ccc(S(=O)(=O)NCC3CCC(C(=O)Nc4cccc(C)c4)CC3)cc2CC1C (stereo unspecified)	38	-13%[46.1 µM]	.	-17%	.	.
CS(=O)(=O)N1CCN=C1SCc1cccc(F)c1	-30	.	10%	3%	-3%	.
COC(=O)c1cccc(S(=O)(=O)N(Cc2ccco2)Cc2cc3cc(OC)ccc3[nH]c2=O)c1	13	?	?	22µM*	0%	-22%
COCCN(C(=O)COC(=O)c1ccc2ccccc2c1)c1c(N)n(Cc2ccccc2)c(=O)[nH]c1=O	-15	.	.	-21%	.	.
O=C(c1ccc(S(=O)(=O)c2ccccc2Cl)c([N+](=O)[O-])c1)N1CCCCCC1	-65*	-25%	?	?	12%	?
CCOc1ccc(CCNC(=O)Cn2nnc(-c3ccccc3)n2)cc1OCC	10	-3%[46.1 µM]	.	-8%	.	12%[46.1 µM]
CCOc1cccc(CN2CCC(Oc3ccc(C(=O)N4CCCC4)cc3)CC2)c1O	3	.	.	-13%	.	.
Cc1c(C(=O)OCC(=O)Nc2c(C)n(C)n(-c3ccccc3)c2=O)oc2ccccc12	15	-8%	-3%	-2%	0%	25%[46.1 µM]
O=C1[C@H]2[C@H]3[C@H](O)[C@H](O)C/C(=N\OCc4ccccc4)[C@H]3CC[C@H]2C(=O)N1C1CCCCC1	.	.	.	.	.	-25%[14.2 µM]
